The text below walks through data of PubChem BioAssay AID2017 (National Center for Advancing Translational Sciences (NCATS), 2009).

Structures are written as SMILES. Results filed as inconclusive are left out. A number with no mark means an inactive call. Calls come from the whole dose curve; as a rule, active = well fitted curve in the direction sought with a large enough effect; inconclusive = small, poorly fitted or top-dose-only effect, or another doubt; inactive = no such curve, though single readings can be large or run the other way.

The test system of this experiment is 4-diphosphocytidyl-2-C-methyl-D-erythritol kinase IspE (bacterial, species not stated). Kind of experiment: Confirmatory Assay for Inhibitors of Human Galactokinase (GALK): CDP-Me assay counterscreen. The following applies: ATP depletion, Kinase-Glo luminescence; series mostly up to 115 µM; activity change, negative = inhibition: at the top concentration. From the text: NIH Molecular Libraries Probe Production Centers Network [MLPCN] NIH Chemical Genomics Center [NCGC] MLPCN Grant: R03 MH085689-01 Assay Submitter (PI): Kent Lai (University of Utah School of Medicine, 50 N Mario Capecchi Drive, Salt Lake City, UT 84132) NCGC Assay Overview The GHMP kinase family is a unique class of important enzymes that plays an essential role in many metabolic processes. It contains more than 170 protein members among which are the galactokinase (GALK) and the CMK enzymes. GALK plays a crucial role in galactose processing and is a potential therapeutic target for Classic Galactosemia (OMIM: 230400). CMK is involved for the non-mevalonate synthesis of isoprenoids precursors and natural products like sterols or ubiquinones which are important to many biological functions. Although the sequence identity between GALK and CMK is low, the three-dimensional structures and active sites are highly similar. Therefore to determine the validity and selectivity of an active compound observed in the GALK qHTS screen (AID: 1868), a bioluminescent counter-screen targeting bacterial CMK was developed. In addition, because the mevalonate independent synthesis of isoprenoids are more prevalent in opportunistic pathogens such as bacteria, CMK is a potential novel therapeutic target where selective inhibitors could be used to determine potential antibacterial effects. The CMK (provided by Kent Lai) was assayed using ATP and 4-diphosphocytidyl-2-C-methyl-D-erythritol (CDP-ME; Echelon, cat# I-M052) as substrates. Promega Kinase-Glo Plus (cat# V3774) technology was used to detect the residual ATP following kinetic reaction. Briefly, the Kinase-Glo Plus contains Ultra-Glo [5] luciferase and D-luciferin which generates a bioluminescence signal from the remaining ATP.
NCGC Assay Protocol Summary: Three uL/well of substrate solution (15 uM ATP, 30 uM CDP-ME, 20 mM HEPES pH8.0, 5 mM MgCl2, 40 mM KCl, 1 mM DTT, 0.01% BSA final concentration) was dispensed into 1536-well, assay plates (Greiner, solid white medium-binding plates) with Aurora Discovery BioRAPTR Flying Reagent Dispenser (FRD; Beckton-Dickenson). […] One uL/well enzyme solution (0.25 ug/mL CDP-Me kinase, 20 mM HEPES pH8.0, 5 mM MgCl2, 40 mM KCl, 1 mM DTT, 0.01% BSA final concentration) was then added using the FRD yielding a total kinase reaction volume of 4 uL/ well. After 1 hour of room temperature incubation, 4 uL Kinase-Glo Plus reagent was added for a final assay volume of 8 uL/well. After 1 min, luminescence was detected with the ViewLux plate reader (Perkin Elmer, Waltham, MA) using a 1 sec exposure time and 2x binning settings.
For the compound `CCOC(=O)C1(Cc2cccc(F)c2)CCN(C(=O)COC)CC1`, the “activity change, negative = inhibition” value is 2.45%.

With `Cc1ccc(F)c(NC(=O)/C(C#N)=C(\O)c2ccc(C(C)(C)C)cc2)c1`, the “activity change, negative = inhibition” value was -5.97%.

Regarding `CCS(=O)(=O)C1=NN2C(=N)/C(=C\c3ccc(OS(=O)(=O)c4ccccc4)cc3)C(=O)N=C2S1`, the “activity change, negative = inhibition” value was -28.5%.

Take `C=CCN1C(=O)/C(=C/c2ccc(OC(C)=O)c(OCC)c2[N+](=O)[O-])SC1=S`: the “activity change, negative = inhibition” value was -15.3%.

Consider `CCS(=O)(=O)C1=NSC2=NC(=O)/C(=C\c3ccc(OS(=O)(=O)c4ccccc4)cc3)C(=N)N21`, for which the “activity change, negative = inhibition” value was -13.2%.

`S=c1[nH]nc(Cc2sc(-c3ccccc3)nc2-c2ccccc2)o1`: the “activity change, negative = inhibition” value is 1.28%.

For the compound `Cc1nc(NS(=O)(=O)c2ccc(Cl)s2)c2c3c(sc2n1)CCCC3`, the “activity change, negative = inhibition” value was 1.29%.

For the compound `O=C1C=CC2=C3c4cc(O)c(O)cc4CC3(O)COC2=C1O` (stereo not given), the “activity change, negative = inhibition” value is -6.18%.

Take `CC1(C)CC(=O)C2=C(C1)NC(Nc1nc3ccccc3o1)=NC21CCCC1`: the “activity change, negative = inhibition” value is 1.93%.

In the case of `O=C1C(Cl)=C(N2CCC(C(=O)O)CC2)C(=O)c2ccccc21`, the “activity change, negative = inhibition” value is -7.29%.

With `Cc1ccc(S(=O)(=O)/N=C2/NC(=O)/C(=C\c3cc(Br)cc(Br)c3O)S2)cc1`, the “activity change, negative = inhibition” value was -13.1%.

For `O=C1ON=C(c2ccccc2)/C1=C/c1ccc(O)c(O)c1`, the “activity change, negative = inhibition” value was 2.47%.

`CC1=NN(c2ccccc2)C(=O)/C1=C/c1c(O)n(-c2ccc(F)c(Cl)c2)[nH]c1=O`: the “activity change, negative = inhibition” value was -6.6%.

For the compound `C[C@H](NC(=O)C1CCC(CNC(=O)[C@@H]2CCCN2C(=O)OC(C)(C)C)CC1)C(=O)O` (stereo not given in full), the “activity change, negative = inhibition” value is 3.35%.

Turning to `Cc1snc(S(=O)(=O)/C(C#N)=N/Nc2ccc(C(F)(F)F)cc2)c1C#N`, the “activity change, negative = inhibition” value was -2.03%.

As to `CS(=O)(=O)c1ccc2c(c1)sc1nc(=O)c(/C=C3/C=CC(=O)C(O)=C3)c(N)n12`, the “activity change, negative = inhibition” value was -7.97%.

On to `O=C1/C(=C\c2ccc(O)c(O)c2)C(c2ccccc2)=NN1c1ccccc1`, for which the “activity change, negative = inhibition” value is 6.47%.

For `O=C1c2ccccc2C(=O)C12OC2c1cccc2ccccc12` (stereo not given), the “activity change, negative = inhibition” value is -1.36%.

Regarding `CC(C)OC(=O)C(C(=O)C(F)(F)F)c1cc(NS(=O)(=O)c2ccc3ccccc3c2)c2ccccc2c1O` (stereo not given), the “activity change, negative = inhibition” value is 0.739%.

Take `O=c1[nH]c(/C=C/c2ccc([N+](=O)[O-])cc2)c([N+](=O)[O-])c(=O)[nH]1`: the “activity change, negative = inhibition” value was -4.01%.

With `Cc1snc(S(=O)(=O)/C(C#N)=N/Nc2cccc(C(F)(F)F)c2)c1C#N`, the “activity change, negative = inhibition” value is -2.05%.

`CC(=O)c1ccc(NC(=S)Nc2cccc3cnccc23)cc1`: the “activity change, negative = inhibition” value was -3.41%.

Take `O=S(=O)(NCc1cccs1)c1ccc(Br)s1`: the “activity change, negative = inhibition” value is 2.41%.

Consider `COCc1cc(CN2CCCC2)c(O)c2ncccc12`, for which the “activity change, negative = inhibition” value is 2.55%.

Consider `COc1ccc2cc(C(N)=O)c(=Nc3ccc(C)cc3)oc2c1`, for which the “activity change, negative = inhibition” value was -0.694%.

Turning to `O=C(O)c1ccc(NC2=C/C(=N/S(=O)(=O)c3ccccc3)c3ccccc3C2=O)cc1`, the “activity change, negative = inhibition” value was -4.74%.

In the case of `COC(=O)c1ccc(CSc2ccc3nnc(-c4ccccn4)n3n2)o1`, the “activity change, negative = inhibition” value is -0.879%.

Take `CCS(=O)(=O)C1=NSC2=NC(=O)/C(=C\c3ccc(OS(=O)(=O)c4ccccc4)c(OC)c3)C(=N)N21`: the “activity change, negative = inhibition” value was -10.4%.

As for `N#C/C(=C(/O)Cc1cccc2ccccc12)c1nc2ccccc2s1`, the “activity change, negative = inhibition” value is -0.506%.

For the compound `O=C1C=C(N(CCO)Cc2ccccc2)c2ccccc2C1=O`, the “activity change, negative = inhibition” value is -28.7%.

For the compound `CS(=O)(=O)C1=NSC2=NC(=O)/C(=C\c3ccc(OS(=O)(=O)c4ccccc4)cc3)C(=N)N21`, the “activity change, negative = inhibition” value was -8.39%.

Consider `O=C(O)c1cccc(S(=O)(=O)N2CCC(n3nnc4cc(C(F)(F)F)ccc43)CC2)c1`, for which the “activity change, negative = inhibition” value is 1.46%.

`O=C1CCCC2=C1C1(CCCCC1)N=C(Nc1nc3ccccc3o1)N2`: the “activity change, negative = inhibition” value is -2.3%.

As for `CCOc1cc(/C=C2/C(=N)N3C(=NC2=O)SN=C3S(C)(=O)=O)ccc1OS(=O)(=O)c1ccccc1`, the “activity change, negative = inhibition” value is -4.75%.

With `COc1ccc(-n2nnc3c(=O)n(CC(=O)N4CCC(C)CC4)cnc32)cc1`, the “activity change, negative = inhibition” value was 1.87%.

As for `O=C(COc1ccccc1/C=C\c1[nH]c(=O)[nH]c(=O)c1[N+](=O)[O-])Nc1ccccc1`, the “activity change, negative = inhibition” value is -1.25%.

As to `COc1ccc(C/C(O)=C(\C#N)c2nc3ccccc3s2)cc1`, the “activity change, negative = inhibition” value is -4.02%.

Take `CCN1CCN(CCNC(=O)c2ccc3nc(-c4cccc(C)c4)c(-c4cccc(C)c4)nc3c2)CC1`: the “activity change, negative = inhibition” value was -1.48%.

Take `CCOc1cc(/C=C2\C(=O)ON=C2c2ccccc2)cc(Br)c1O`: the “activity change, negative = inhibition” value is 2.32%.

With `CCOC(=O)c1cc(-c2ccc(/C=C3/C(=O)N(c4ccc(C(=O)O)cc4)N=C3C)o2)ccc1Cl`, the “activity change, negative = inhibition” value is -0.967%.
